Data as given in the supplement of paper PMC9844399.
Where “and” joins values, the source holds several entries; their conditions need not be identical. Equal entries are not always repeated. Structures can show the parent of a compound that is named as a salt.

tested on: HeLa; assay: nuclear count per well, robust Z-score vs DMSO; higher = more cells (less toxicity); conditions: 10 µM; 6 h
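Further: Hoechst-stained nuclei counted by automated confocal imaging of four fields per well in 384-well plates, with the robust Z-score based on the per-plate DMSO median and robust SD.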

| SMILES | nuclear count per well |
| --- | --- |
| O=C1NC(=O)C(c2ccccc2[N+](=O)[O-])=C1Nc1ccc(O)c(Cl)c1 | -0.894 |
| CCOC(=O)O[C@]1(C(=O)OCCl)CC[C@H]2[C@@H]3CCC4=CC(=O)C=C[C@]4(C)[C@H]3[C@@H](O)C[C@@]21C [Loteprednol Etabonate] | 1.34 |
| COc1c(C)c2c(c(O)c1C/C=C(\C)CCC(=O)O)C(=O)OC2 [Mycophenolic Acid] | -0.237 |
| CN[C@H]1CC[C@@H](c2ccc(Cl)c(Cl)c2)c2ccccc21 [Sertraline hydrochloride] | -0.819 |
| Nc1nc(Cl)nc2c1ncn2[C@@H]1O[C@H](CO)[C@@H](O)[C@@H]1F [Clofarabine] | -0.461 |
| C=CC1=C(C(=O)O)N2C(=O)[C@@H](NC(=O)/C(=N\O)c3csc(N)n3)[C@H]2SC1 [Cefdinir] | 1.25 |
| COc1cc(C(C)=O)ccc1OCCCN1CCC(c2noc3cc(F)ccc23)CC1 [Iloperidone] | 0.0344 |
| CC(/C=C/C(=O)NO)=C\[C@@H](C)C(=O)c1ccc(N(C)C)cc1 [Trichostatin A] | 0.636 |
| CC(C)[C@H](N)C(=O)OCCOCn1cnc2c(=O)nc(N)[nH]c21 | 0.9 |
| CN1CCN(CCCN2c3ccccc3Sc3ccc(C(F)(F)F)cc32)CC1 [Trifluoperazine dihydrochloride] | -1.26 |
| CNC[C@H](O)c1cccc(O)c1 [Phenylephrine] | -0.74 |
| CC(/C=C/C(=O)NO)=C\[C@@H](C)C(=O)c1ccc(N(C)C)cc1 [Trichostatin-A] | -2.22 |
| O=C(O)CC[C@H]1CC[C@@](c2cc(F)ccc2F)(S(=O)(=O)c2ccc(Cl)cc2)CC1 | -0.879 |
| O=C(NCCCCCCNC(=O)ON=C1CCCCC1)ON=C1CCCCC1 | 0.866 and 0.536 |
| CNCCCC12CCC(c3ccccc31)c1ccccc12 | 0.319 |
| CCCOc1ccc(C(=O)OCCN(CC)CC)cc1N | -0.434 |
| NC[C@H](O)c1ccc(O)c(O)c1 [Norepinephrine Bitartrate Monohydrate] | 0.285 |

| SMILES | nuclear count per well |
| --- | --- |
| CCN1CCCC1CNC(=O)c1cc(S(N)(=O)=O)ccc1OC (stereo not drawn) [Sulpiride] | 0.691 |
| CN(C)CCC[C@@]1(c2ccc(F)cc2)OCc2cc(C#N)ccc21 [Escitalopram] | 0.345 |
| CCCCCCCC/C=C\C/C=C\C/C=C\CCCC(=O)O [Mead acid (20:3 n-9)] | 0.463 |
| CO/N=C(\C(=O)N[C@@H]1C(=O)N2C(C(=O)OCOC(=O)C(C)(C)C)=C(/C=C\c3scnc3C)CS[C@H]12)c1csc(N)n1 [Cefditoren Pivoxil] | 0.574 |
| CC[C@H]1OC(=O)[C@H](C)[C@@H](O[C@H]2C[C@@](C)(OC)[C@@H](O)[C@H](C)O2)[C@H](C)[C@@H](O[C@@H]2O[C@H](C)C[C@H](N(C)C)[C@H]2O)[C@](C)(OC)C[C@@H](C)C(=O)[C@H](C)[C@@H](O)[C@]1(C)O [Clarithromycin] | -0.394 |
| C[N+](C)(C)CCOC(N)=O [Carbachol (Carbamylcholine ) Chloride] | -0.166 |
| CN1CCC(=C2c3ccccc3C=Cc3ccccc32)CC1 | -0.305 |
| CN[C@H](CC(C)C)C(=O)N[C@H]1C(=O)N[C@@H](CC(N)=O)C(=O)N[C@H]2C(=O)N[C@H]3C(=O)N[C@H](C(=O)N[C@H](C(=O)O)c4cc(O)cc(O)c4-c4cc3ccc4O)[C@H](O)c3ccc(c(Cl)c3)Oc3cc2cc(c3O[C@@H]2O[C@H](CO)[C@@H](O)[C@H](O)[C@H]2O[C@H]2C[C@](C)(N)[C@H](O)[C@H](C)O2)Oc2ccc(cc2Cl)[C@H]1O | 1.53 |
| COc1cc2nc(N3CCN(C(=O)C4COc5ccccc5O4)CC3)nc(N)c2cc1OC (stereo not drawn) [Doxazosin Mesylate] | 0.467 |
| CC(C)(C)c1cc(O)c(C(C)(C)C)cc1O [2,5-Ditertbutylhydroquinone] | -0.952 |
| COc1cc2nc(N3CCN(C(=O)c4ccco4)CC3)nc(N)c2cc1OC [Prazocin] | 0.533 |
| C[C@]12CCC(=O)C=C1CC[C@@H]1[C@@H]2C(=O)C[C@@]2(C)[C@H]1CC[C@]2(O)C(=O)CO [Cortisone] | 0.0389 |
| CO/N=C(\C(=O)N[C@@H]1C(=O)N2C(C(=O)OC(C)OC(C)=O)=C(COC(N)=O)CS[C@H]12)c1ccco1 (stereo partly drawn) [Cefuroxime Axetil] | -0.643 |
| CCCCC[C@H](O)/C=C/[C@H]1C(=O)C=C[C@@H]1C/C=C\CCCC(=O)O [Prostaglandin J2] | 0.0931 |
| CSc1ccc2c(c1)N(CCC1CCCCN1C)c1ccccc1S2 (stereo not drawn) [Thioridazine hydrochloride] | 0.72 |
| OCCOCCN1CCN(C2=Nc3ccccc3Sc3ccccc32)CC1 [Quetiapine hemifumarate salt] | -1.01 |
